Screening data (PubChem BioAssay)
Only some compounds are listed: those with a hit (about 8.5% of all), similar ones and a draw of the others.
Coupling enz – coupling enzyme interference in Giardia aldolase counter-screen; coupling enzyme system counterscreen, AmpLite Red fluorescence; 290,000 tested, 0.67% active; activity change, negative = inhibition, % at 58.2 µM, hits read low; AID 2472; in the data active = activity change below about -30%
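Activity here indicates interference with the coupling reaction, not aldolase inhibition. Compounds at 57.5 uM final met coupling enzymes for 10 min at RT; substrate and AmpLite Red detection followed, with a 525/598 nm fluorescence read after 20 min.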
GoLoco inh red – inhibitors of human Gai1-RGS12 GoLoco interaction (red fluorophore) | P63096 | Gai1:RGS12 GoLoco peptide FP, rhodamine, 10 min | Potency, µM (series often up to 61.6 µM), for inactives: top-dose activity, negative = inhibition, usual class: inhibitors | 230,000 tested, 0.44% active | AID 880; active = well fitted inhibition curve with a large enough effect, not every such curve was filed as active; inactive = no such curve, though single readings can be large or run the other way; note: potency is the fitted concentration of half-maximal effect; nearly all actives have a fitted effect of over 30% in size
Target sequence (P63096 whole entry, looked up): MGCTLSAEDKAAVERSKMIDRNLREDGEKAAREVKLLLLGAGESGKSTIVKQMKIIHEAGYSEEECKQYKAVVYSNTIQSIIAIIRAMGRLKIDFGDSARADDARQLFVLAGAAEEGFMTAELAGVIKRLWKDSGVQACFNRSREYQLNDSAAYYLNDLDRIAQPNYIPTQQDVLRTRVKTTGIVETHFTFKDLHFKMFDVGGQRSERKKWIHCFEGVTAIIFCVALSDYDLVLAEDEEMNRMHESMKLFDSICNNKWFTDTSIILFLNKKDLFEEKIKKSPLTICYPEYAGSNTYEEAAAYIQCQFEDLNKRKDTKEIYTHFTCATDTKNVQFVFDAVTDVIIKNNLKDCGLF
ALDH1A1 block – inhibitors of human aldehyde dehydrogenase 1A1; P00352; Purified ALDH1A1, NADH fluorescence, propionaldehyde substrate; Potency, µM (doses to about 75.3 µM), without a hit: at the highest dose activity, negative = inhibition, actives largely listed as inhibitors; 220,000 tested, 7.3% active; AID 1030; active = well fitted inhibition curve with a large enough effect, not every such curve was filed as active; inconclusive = small, poorly fitted or top-dose-only effect, or another doubt; inactive = no such curve, though single readings can be large or run the other way;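 note: potency is the fitted concentration of half-maximal effect; plate controls were no enzyme wells and a reference inhibitor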
KDM4E inh – inhibitors of human JMJD2E histone demethylase. 230,000 tested, 1.6% active. JMJD2E catalytic domain, FDH-coupled NADH fluorescence (FDH is formaldehyde dehydrogenase). Potency, µM (titrated, usually from 57.1 µM), without a hit: at the highest dose activity change, negative = inhibition, actives largely listed as inhibitors. B2RXH2. AID 2147; active = well fitted inhibition curve with a large enough effect, not every such curve was filed as active; inconclusive = small, poorly fitted or top-dose-only effect, or another doubt; inactive = no such curve, though single readings can be large or run the other way;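 note: potency is the fitted concentration of half-maximal effect; 0% = wells with enzyme and -100% = buffer wells without enzyme; nearly all actives have a fitted effect of over 50% in size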
NPSR antag – antagonists of human neuropeptide S receptor cAMP signaling | Potency, µM (top dose mostly 38.3 µM), inactives show top-dose activity change, negative = inhibition, most hits filed as inhibitors | CHO-NPSR cells, cAMP TR-FRET, antagonist mode | 220,000 tested, 1% active | Q6W5P4; note: potency is the fitted concentration of half-maximal effect; nearly all actives have a fitted effect of over 50% in size
Sfp inh – blocks B. subtilis Sfp PPTase activity; Q9F4F7; Biochemical Sfp PPTase activity, qHTS; Potency, µM, for the others: largest response in the series, negative = inhibition, usual class: inhibitors; 310,000 tested, 3.5% active; AID 1490;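 note: the enzyme is Sfp with the accession as filed and its product quenches rhodamine fluorescence; potency is the fitted concentration of half-maximal effect; 0% = enzyme reaction without inhibitor and -100% = no enzyme wells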
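Sfp 15 nM + cpd, 15 min RT; start w/ rhodamine-CoA 5 uM, BHQ-2-YbbR 12.5 uM (final); 50 mM Hepes pH 7.6, 10 mM MgCl2, 0.01% NP-40, 0.01% BSA; read 525/598 nm at 0 and 30 min.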
The depositor's hits bear a star; ? = inconclusive; nt = no result shown; ! = a repeat was not active; [ ] = dose if it differs, or a comment. Unless noted, calls come from the whole dose curve; as a rule, active = well fitted curve in the direction sought with a large enough effect; inconclusive = small, poorly fitted or top-dose-only effect, or another doubt; inactive = no such curve, though single readings can be large; an effect the other way counts as inactive or inconclusive. Unless noted, % is set by controls: 0 for no effect and ±100 for the full control effect.

SMILES	Coupling enz	GoLoco inh red	ALDH1A1 block	KDM4E inh	NPSR antag	Sfp inh
C#CCOCCOCCOCCNc1nc(N2CCN(C(=O)[C@H](CCCCN)n3cc(C(N)[C@H](C)CC)nn3)CC2)nc(N2CCN(C(=O)[C@H](CCC(=O)O)n3cc(C(N)[C@H](C)CC)nn3)CC2)n1 (stereo partly specified)	1.8	3.1%	22.4µM*	-13.3%	-19.8%	?
Cc1ccc2nc(NC(=O)CN3C(=O)C4CC=CCC4C3=O)sc2c1 (stereo unspecified)	2.5	9.7%	-0.4%	6.1%	-4.2%	7.0%
CNS(=O)(=O)c1ccc2nc(NC(=O)/C=C/c3ccco3)sc2c1	1.7	89.1%	?	?	-1.9%	-89.9%
Oc1ccc(Nc2nc(N3CCCC3)c3ccccc3n2)cc1	4.7	-5.1%	-1.4%	3.7%	-14.8%[46.1 µM]	-20.3%
CC(=O)Nc1ccc(S(=O)(=O)NNC(=O)c2ccc([N+](=O)[O-])cc2)cc1	0.3	nt	nt	nt	nt	-5.8%
CC(C)OC(=O)C(C(=O)C(F)(F)F)c1cc(NS(=O)(=O)c2ccc3ccccc3c2)c2ccccc2c1O (stereo unspecified)	-19.6	-1.0%	?	?	?	56.2µM*
CCOC(=O)c1cc(C)sc1NC(=O)CN1CCN(C(=O)C2CCCO2)CC1 (stereo unspecified)	nt	nt	nt	nt	nt	2.1%
O=C1CSc2ccc(C(=O)Nc3cccc(S(=O)(=O)Nc4ccc(Br)cc4)c3)cc2N1	3.8	-10.3%	10µM*	-13.1%	?	35.5µM*
N#C/C(=C\c1ccc(N2CCOCC2)o1)C(=O)NCCc1ccccc1	2.8	-8.4%	?	39.8µM*	-14.6%	5.3%
Cc1c(NC(=O)c2ccc([N+](=O)[O-])o2)cccc1-c1nc2ncccc2o1	-1.8	nt	nt	nt	nt	6.2%
CC(C)C1OC2c3cccc4cccc(c34)C2N1c1ccccc1 (stereo unspecified)	-13.9	-51.6%	25.1µM*	?	-5.3%[46.1 µM]	-6.8%
COc1ccc(NC(=O)Cc2c(Cl)cccc2Cl)cn1	-7.6	2.6%	7.1%	-2.0%	-4.8%	15.0%
Nc1ncnc2c1ncn2[C@@H]1O[C@H](COP(=O)(O)OP(=O)(O)O)[C@@H](O)[C@H]1O	2.1	8.8%	0.6%	-1.9%	nt	50.1µM*!
CCOc1ccc(Cn2c(O)cc(=O)[nH]c2=O)cc1	6.6	97.3%	17.8µM*	?	-1.2%[46.1 µM]	50.1µM*
CCN1CCN(CCCN(Cc2ccco2)C(=S)Nc2ccc(Cl)c(C)c2)CC1	0.7	4.7%	-4.2%	-0.6%	-13.3%	13.1%
COc1ccc(NC(=O)C(Cl)=C(Cl)Cl)cn1	-1.6	4.7%	?	-2.1%	5.7%	7.8%
N=c1oc2c3c4c(cc2cc1C(=O)Nc1ccccc1)CCCN4CCC3	-9.3	3.98µM*	?	-23.2%	-23.9%[46.1 µM]	-26.3%
CCOC(=O)c1ccc(NC(=O)COc2ccc(CNCCO)cc2OCC)cc1	3.4	3.6%	-2.4%	19.7%	-1.3%	15.6%
CCCN1C(=O)/C(=C/c2nc3ccccc3c(=O)[nH]2)c2ccccc21	1.9	4.1%	2.51µM*	?	-28.2%	-31.3%
O=C(CNc1ccc2ccccc2c1)N/N=C/c1cc2ccccc2nc1Cl	-13.0	4.5%	22.4µM*	?	-19.6%	-22.7%
Cn1c(-c2ccccc2)cnc1NCc1cc2c(cc1[N+](=O)[O-])OCO2	0.7	3.0%	12.6µM*	-8.5%	18.3%	56.2µM*
CCOC(=O)c1c(C)n(OC)c2ccc3c(no[n+]3[O-])c12	-1.0	-3.0%	3.6%	4.0%	-1.2%[46.1 µM]	16.5%
CC(C)(Cc1ccc(O)cc1)NC(=O)SCc1ccccc1	-0.1	nt	nt	nt	nt	8.0%
CC1(c2nnc(-c3cccc(Cl)c3)o2)CC(c2ccccc2Br)=NO1 (stereo unspecified)	-1.6	nt	nt	nt	nt	-12.9%
COc1ccc(/C=C2\SC(=S)N(CCCC(=O)N3CCOCC3)C2=O)cc1OC	3.9	nt	nt	nt	nt	2.5%
Cc1[nH]c(=O)c(C#N)c(C)c1Cl	-0.5	10.6%	nt	?	-7.6%	24.6%
Cc1cccn2cc(CCNC(=O)c3cccs3)nc12	-1.7	0.9%	nt	-3.2%	4.2%	-19.2%
CC(C)N(C(C)C)S(=O)(=O)c1ccc(NN)nc1	-2.6	1.1%	nt	?	18.9%	79.4µM*
